Drawing on PubChem BioAssay, this text covers z-score and composite z-score for 9 compounds.

Calls of active or inactive are those of the source.

Assay [1] is described as follows: E. coli DRC41 culture turbidity changes, primary screen, E. coli filamentation inducer project, strain DRC41, OD650, 48 h (AID 1152).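 Also: E. coli MC1000 strain DRC41 lacking acrAB efflux pump and sulA.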 The note with it: E. coli DRC41 (acrAB sulA), higher = more signal, called active from +8 up or from −8 down.
Assay [2] can be described thus: small-molecule binders of probe aLefty1, primary screen, biochemical, small-molecule microarray, 635/667 nm fluorescence (AID 1153).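 Also: score merges spot fluorescence with signal-to-noise ratio from the scanned slide images.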 Particulars: higher = more signal.
Assay [3] is described as follows: PSAC antagonists in infected red cells, primary screen, cell-based, P. falciparum Indochina, OD700, 1 h (AID 1154). Particulars: P. falciparum Indochina infected RBC osmotic lysis, higher = more signal, called active from +8 up or from −8 down.
Assay [4] is described as follows: PSAC antagonists in infected red cells, primary screen, cell-based, P. falciparum Indochina, OD700, 2 h (AID 1155).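 Also: lysis reports solute entry through the parasite surface anion channel PSAC; channel blockers reduce lysis of infected cells.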 The note with it: P. falciparum Indochina infected erythrocytes, osmotic lysis OD700; higher = more signal, called active from +8 up or from −8 down.
The nature of assay [5]: osmotic lysis modulators in infected erythrocytes, primary screen, PSAC antagonist project, cell-based, P. falciparum Indochina, OD700, 3 h (AID 1156). The note with it: higher = more signal, called active from +8 up or from −8 down.
Assay [6] is described as follows: PSAC antagonists in infected red cells, primary screen, cell-based, P. falciparum Indochina, OD700, 18 h (AID 1157). Particulars: P. falciparum Indochina infected erythrocytes, osmotic lysis OD700, 18 h; higher = more signal, called active from +8 up or from −8 down.
The nature of assay [7]: modulators of S6 phosphorylation in cells, primary screen, cell-based, A549, cytoblot, luminescence, serum-stimulated (AID 1158).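 Also: serum-stimulated A549 lung adenocarcinoma cells; signal is phosphorylated S6 detected by cytoblot immunostaining with HRP secondary.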 Particulars: A549 phospho-S6 cytoblot, 5 h, higher = more signal.
The target in assay [8] is NADPH oxidase 2 (Homo sapiens) (UniProt P04839). As to the kind of experiment: NOX2-dependent H2O2 signal modulators, primary screen, NOX inhibitor project, cell-based, HEK293-NOX2, PMA-stimulated, Amplex Red fluorescence (AID 1159). Also: test concentration not given here. Particulars: 45 min, higher = more signal, called active from +8 up or from −8 down.
For assay [9], the target named is NADPH oxidase 4 (Homo sapiens) (UniProt Q9NPH5). As to the kind of experiment: NOX4-dependent H2O2 signal modulators, primary screen, NOX inhibitor project, cell-based, HEK293-NOX4, tetracycline-induced, Amplex Red fluorescence (AID 1160). Particulars: 45 min, higher = more signal, called active from +8 up or from −8 down.
Assay [10] concerns the target NADPH oxidase 5 (Homo sapiens) (UniProt Q96PH1). The experiment in a line: NOX5-dependent H2O2 signal modulators, primary screen, NOX inhibitor project, cell-based, HEK293-NOX5, Amplex Red fluorescence (AID 1161). The note with it: HEK293-NOX5, ionomycin, 45 min, higher = more signal.
Assay [11] is described as follows: A549 cell viability effects, profiling panel, calcein-AM fluorescence, 48 h, basal (AID 1162). Also: test concentration not given here. The note with it: higher = more signal.
Assay [12] is described as follows: adipocyte viability effects, profiling panel, cell-based, 3T3-L1 adipocytes, calcein-AM fluorescence, 48 h, basal (AID 1163). Also: test concentration not given here. Particulars: 3T3-L1 adipocytes viability, higher = more signal.
Assay [13] can be described thus: HepG2 cell viability effects, profiling panel, calcein-AM fluorescence, 48 h, basal (AID 1164). Also: test concentration not given here. The note with it: higher = more signal.
Assay [14] is described as follows: MM1S cell viability effects, profiling panel, calcein-AM fluorescence, 48 h, basal (AID 1165).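 Also: viability of MM1S multiple myeloma cells under basal unstimulated conditions; test concentration not given here.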 Particulars: higher = more signal.
Assay [15] can be described thus: basal RPMI8226 viability, no added stimulus, profiling panel, cell-based, calcein-AM fluorescence, 48 h, PK04 Diversity Set (AID 1166).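 Also: cells grown under basal conditions without added stimulus; test concentration not given here.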 The note with it: RPMI8226 myeloma viability, higher = more signal.
A short description of assay [16]: basal HepG2 mitochondrial membrane potential changes, profiling panel, cell-based, JC-1 fluorescence, 24 h, 100 nL compound (AID 1167). Also: test concentration not given here. Particulars: higher = more signal.
Assay [17] can be described thus: basal 3T3-L1 adipocyte mitochondrial potential changes, profiling panel, cell-based, JC-1 fluorescence, 3T3-L1 adipocytes, 24 h, 100 nL compound (AID 1168). Also: test concentration not given here. The note with it: JC-1 mitochondrial fluorescence, higher = more signal, called active from +8 up or from −8 down.
The nature of assay [18]: basal RPMI8226 mitochondrial membrane potential changes, profiling panel, cell-based, JC-1 fluorescence, 24 h, 100 nL compound (AID 1169). Also: test concentration not given here. Particulars: RPMI8226 myeloma, JC-1 mitochondrial potential fluorescence, higher = more signal.
A short description of assay [19]: basal MM1S mitochondrial membrane potential changes, profiling panel, cell-based, JC-1 fluorescence, 24 h, 100 nL compound (AID 1170). Also: test concentration not given here. Particulars: higher = more signal.
The nature of assay [20]: A549 lung cancer cell viability effects, profiling panel, resazurin fluorescence, 24 h, PK04 Diversity Set (AID 1171). Also: test concentration not given here. The note with it: higher = more signal, called active from +8 up or from −8 down.

Chain of NADPH oxidase 4 (Homo sapiens) (Q9NPH5 whole entry, looked up): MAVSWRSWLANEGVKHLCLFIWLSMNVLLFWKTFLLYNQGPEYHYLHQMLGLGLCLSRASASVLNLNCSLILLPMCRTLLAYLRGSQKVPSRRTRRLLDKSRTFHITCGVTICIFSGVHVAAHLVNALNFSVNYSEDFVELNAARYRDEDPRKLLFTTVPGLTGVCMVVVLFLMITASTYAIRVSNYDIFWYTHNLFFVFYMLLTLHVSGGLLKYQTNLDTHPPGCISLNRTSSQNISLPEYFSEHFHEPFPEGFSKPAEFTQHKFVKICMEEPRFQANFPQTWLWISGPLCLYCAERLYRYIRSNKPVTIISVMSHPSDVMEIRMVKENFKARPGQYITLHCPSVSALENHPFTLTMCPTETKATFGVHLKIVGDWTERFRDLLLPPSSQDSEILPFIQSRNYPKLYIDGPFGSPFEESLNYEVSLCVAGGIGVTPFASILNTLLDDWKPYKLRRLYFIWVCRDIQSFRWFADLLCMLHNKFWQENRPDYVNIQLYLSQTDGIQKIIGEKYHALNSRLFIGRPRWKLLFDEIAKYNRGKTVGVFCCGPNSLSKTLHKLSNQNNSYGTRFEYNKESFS
Chain of NADPH oxidase 5 (Homo sapiens) (Q96PH1 whole entry, looked up): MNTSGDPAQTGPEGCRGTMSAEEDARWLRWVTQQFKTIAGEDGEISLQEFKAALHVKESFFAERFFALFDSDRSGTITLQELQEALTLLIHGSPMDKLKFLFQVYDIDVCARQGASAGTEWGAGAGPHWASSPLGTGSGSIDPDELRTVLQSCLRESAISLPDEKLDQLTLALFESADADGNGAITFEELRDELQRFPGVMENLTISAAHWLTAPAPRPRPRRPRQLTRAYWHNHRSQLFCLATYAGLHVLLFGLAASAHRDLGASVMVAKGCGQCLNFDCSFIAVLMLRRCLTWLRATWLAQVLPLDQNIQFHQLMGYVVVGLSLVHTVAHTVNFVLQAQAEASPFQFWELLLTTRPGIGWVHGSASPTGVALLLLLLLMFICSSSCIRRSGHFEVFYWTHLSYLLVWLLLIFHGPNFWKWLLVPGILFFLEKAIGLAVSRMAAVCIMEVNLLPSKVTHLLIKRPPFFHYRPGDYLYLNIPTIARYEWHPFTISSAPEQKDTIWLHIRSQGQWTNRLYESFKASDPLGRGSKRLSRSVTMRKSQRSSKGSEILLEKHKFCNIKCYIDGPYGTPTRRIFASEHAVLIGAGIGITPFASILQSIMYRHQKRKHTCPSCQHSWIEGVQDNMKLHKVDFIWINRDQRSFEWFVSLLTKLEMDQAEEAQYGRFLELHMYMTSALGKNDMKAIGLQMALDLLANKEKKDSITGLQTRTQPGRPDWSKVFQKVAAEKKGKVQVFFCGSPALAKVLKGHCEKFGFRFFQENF
Chain of NADPH oxidase 2 (Homo sapiens) (P04839 whole entry, looked up): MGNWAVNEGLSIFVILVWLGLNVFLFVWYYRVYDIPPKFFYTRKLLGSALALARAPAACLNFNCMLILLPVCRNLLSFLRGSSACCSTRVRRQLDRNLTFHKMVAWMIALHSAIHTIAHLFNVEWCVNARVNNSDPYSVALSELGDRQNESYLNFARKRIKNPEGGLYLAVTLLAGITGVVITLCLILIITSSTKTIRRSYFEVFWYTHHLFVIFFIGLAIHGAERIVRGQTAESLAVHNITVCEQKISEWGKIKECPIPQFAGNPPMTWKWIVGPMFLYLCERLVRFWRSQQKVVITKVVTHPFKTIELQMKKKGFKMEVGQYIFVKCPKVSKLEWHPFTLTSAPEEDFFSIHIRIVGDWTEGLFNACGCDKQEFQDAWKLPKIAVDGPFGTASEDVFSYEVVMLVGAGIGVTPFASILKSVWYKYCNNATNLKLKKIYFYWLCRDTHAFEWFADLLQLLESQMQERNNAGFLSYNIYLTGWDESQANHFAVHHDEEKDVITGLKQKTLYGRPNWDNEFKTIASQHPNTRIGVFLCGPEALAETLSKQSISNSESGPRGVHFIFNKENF

Turning to `CC[C@@H]1C=C(C(=O)O)[C@H](c2ccc(C(C)C)cc2)N1S(=O)(=O)c1ccc(C)cc1`, the z-score was -0.646 (inactive) in [1]; 0.998 (inactive) in assay [3]; 0.845 (inactive) in assay [4]; 0.105 (inactive) in assay [5]; 0.709 (inactive) in assay [6]; -0.334 in assay [7]. Further, the z-score was 0.685 (inactive) in assay [8]; -0.418 (inactive) in assay [9]; -0.0711 in [10]; -0.658 in assay [11]; -0.178 in assay [12]; -0.391 in [13]. Moreover, the z-score in assay [14] is -0.683; in assay [15] it was -0.251; in assay [16], -0.961; in assay [17], 0.495 (inactive); in [18], -0.971; in assay [19], -0.574. In addition, the z-score in assay [20] is -0.42 (inactive). Moreover, the composite z-score in [2] turned out to be 1.36.
For `[N-]=[N+]=NCc1ccccc1[C@H]1OC(c2ccc(OCCCO)cc2)=N[C@@]1(Cc1ccccc1)C(=O)NCC(O)CO` (stereo not given in full), the z-score was -0.112 (inactive) in [1]; 25.4 (active) in assay [3]; 12.1 (active) in assay [4]; 1.87 (inactive) in assay [5]; 1.67 (inactive) in assay [6]; -0.09 in assay [7]. Also, the z-score in assay [8] was 0.046 (inactive); in assay [9] it was 0.497 (inactive); in [10], -0.796; in assay [11] it was 0.347; in assay [12], -0.445; in assay [13], 0.547. The z-score in [14] is -1.9; in assay [15], -1.36; in assay [16], 0.831; in [17], -0.699 (inactive); in assay [18], -0.399; in [19] it was -1.11. The z-score in assay [20] was 0.951 (inactive). This compound registered a composite z-score in [2] of 1.61.
Turning to `Cc1ccc(S(=O)(=O)N2CC(C(=O)O)=CCC2c2ccccc2)cc1` (stereo not given), the z-score in [1] was -1.24 (inactive); in [3], 1.17 (inactive); in assay [4] it was 1.1 (inactive); in [5] it was 1.13 (inactive); in [6] it was 0.879 (inactive); in assay [7], -0.55. In addition, the z-score was -0.363 (inactive) in [8]; -1.02 (inactive) in assay [9]; -1.02 in assay [10]; -0.901 in assay [11]; 0.324 in assay [12]; -0.772 in [13]. In addition, the z-score in assay [14] is -0.249; in [15] it was -1.19; in assay [16], -0.644; in [17] it was -2.04 (inactive); in assay [18] it was -0.25; in [19] it was 1.53. Also, the z-score in assay [20] is -0.717 (inactive). The same compound came in with a composite z-score in assay [2] of 0.0717.
Regarding `CC1CC/C=C\[C@H]2OC34C=CCN(c5ccc6ccccc6c5)C(=O)[C@H]3N(CCCCCO)C(=O)[C@@H]4C2C(=O)O1` (stereo not given in full), the z-score was -0.557 (inactive) in [1]; 0.157 (inactive) in assay [3]; 0.222 (inactive) in [4]; -0.0324 (inactive) in [5]; 0.0382 (inactive) in assay [6]; 0.455 in assay [7]. Besides, the z-score in assay [8] is 0.718 (inactive); in [9], -0.265 (inactive); in assay [10] it was 1.7; in assay [11], 0.111; in assay [12] it was 0.956; in [13], 0.778. For the same compound, the z-score was 1.68 in assay [14]; -0.823 in assay [15]; -0.684 in [16]; -0.381 (inactive) in assay [17]; 1.1 in assay [18]; 0.401 in assay [19]. Further, the z-score in assay [20] is -0.292 (inactive). This compound also returned a composite z-score in assay [2] of -0.427.
Turning to `CC(C)NC(=O)[C@@H]1c2ccccc2C(=O)N(C2CCCCC2)[C@H]1c1ccc(CO)cc1`, the z-score in [1] was -0.359 (inactive); in [3], -0.521 (inactive); in [4], 0.169 (inactive); in assay [5] it was -0.113 (inactive); in assay [6] it was -0.136 (inactive); in assay [7], -0.061. Moreover, the z-score in [8] was 0.664 (inactive); in assay [9], 0.822 (inactive); in assay [10], 0.802; in assay [11], 0.699; in assay [12], -0.209; in assay [13], 0.581. For the same compound, the z-score was -0.594 in assay [14]; -2.04 in assay [15]; 1.54 in assay [16]; -0.656 (inactive) in [17]; -0.811 in assay [18]; 0.103 in assay [19]. Also, the z-score in assay [20] was 1.08 (inactive). The composite z-score in [2] is -0.101.
`COCCn1c(C(=O)N(C)C)cc2c1C[C@H]1CN(C(=O)c3ccccc3)[C@@](Cc3ccc(F)cc3)(C(=O)OC)[C@@H]21`: the z-score in assay [1] was 0.118 (inactive); in assay [3], 0.666 (inactive); in assay [4], -0.34 (inactive); in assay [5] it was -0.0451 (inactive); in [6], 0.397 (inactive); in assay [7] it was -0.17. Further, the z-score was 0.395 (inactive) in [8]; 0.211 (inactive) in assay [9]; -1.69 in [10]; 0.428 in [11]; -0.687 in assay [12]; 0.684 in assay [13]. In addition, the z-score in assay [14] was -0.259; in [15] it was -0.362; in assay [16] it was 0.938; in [17], -0.499 (inactive); in assay [18], 0.172; in [19] it was -0.929. Also, the z-score in [20] was -0.774 (inactive). The composite z-score in assay [2] stood at 0.211.
As to `Cc1ccc(N2C(=O)c3ccccc3[C@](C)(C(=O)NCCN3CCOCC3)[C@@H]2c2ccc(CO)cc2)nc1`, the z-score is -0.285 (inactive) in [1]; 1.12 (inactive) in assay [3]; 0.645 (inactive) in assay [4]; 2.69 (inactive) in assay [5]; 0.178 (inactive) in assay [6]; -0.113 in [7]. For the same compound, the z-score was 1.86 (inactive) in assay [8]; 0.236 (inactive) in [9]; 0.286 in [10]; -0.68 in [11]; 0.994 in [12]; -0.808 in assay [13]. In addition, the z-score was 0.839 in assay [14]; -1.49 in [15]; 0.144 in [16]; -0.674 (inactive) in [17]; -0.628 in [18]; 0.0375 in [19]. In assay [20], the z-score was 0.667 (inactive). Moreover, the composite z-score in assay [2] is -0.229.
For the compound `COc1ccc(C(=O)Nc2cccc(CN3C(=O)[C@@]4(O[C@@H](CCn5cc([C@H](O)c6ccccc6)nn5)[C@H]([Si](C)(C)c5ccc(OC)cc5)[C@H]4C)c4ccccc43)c2)cc1`, the z-score in assay [1] is -0.677 (inactive); in [3], 4.91 (inactive); in [4], 0.715 (inactive); in assay [5], 0.618 (inactive); in assay [6], 1.04 (inactive); in [7] it was 0.858. Moreover, the z-score is -0.492 (inactive) in assay [8]; 0.663 (inactive) in assay [9]; 2.23 in [10]; -0.311 in [11]; 0.0953 in assay [12]; -3.44 in assay [13]. Further, the z-score in assay [14] was -2.63; in [15] it was -3.6; in assay [16], -2.16; in [17] it was -0.694 (inactive); in assay [18], -1.03; in assay [19], -2.24. Moreover, the z-score in [20] was -1.88 (inactive). The composite z-score in assay [2] amounted to 0.379.
As for `CCCC[C@H]1OB(O)C[C@H]2C1=C(COc1ccccc1)C[C@H]1C(=O)N(Cc3ccccc3)C(=O)[C@H]12`, the z-score in [1] was -0.288 (inactive); in assay [3], 6.03 (inactive); in assay [4] it was 1.38 (inactive); in [5] it was 0.0146 (inactive); in assay [6], 0.475 (inactive); in assay [7], -0.056. The z-score in assay [8] was -0.0336 (inactive); in assay [9], 0.143 (inactive); in [10] it was 0.245; in assay [11], 0.358; in assay [12], 0.488; in [13], -0.429. The z-score in assay [14] is -1.09; in [15] it was -1.08; in [16], 0.989; in assay [17] it was 0.241 (inactive); in assay [18], -0.163; in assay [19] it was -0.446. For the same compound, the z-score in assay [20] was 0.574 (inactive). Further, the composite z-score in assay [2] was found to be 0.179.
